This is part of a sample that, as a whole, favours compounds with a hit. Of some 83,000 tested, about 20% had one in any assay.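 Interpretation: 100, growth as untreated; towards 0, rising growth inhibition; 0, no net growth; 0 to -100, cell death. Compounds scoring below 10 were considered active.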 Values without a mark were called inactive. Calls of active or inactive are those of the source.

Some test systems named below: NCI-H23 lung; NCI-H226 lung; NCI-H322M lung; HOP-62 NSCLC; NCI-H460 lung; HOP-92 NSCLC; NCI-H522 lung; A549/ATCC NSCLC; 786-0 renal.
What all share (assay): NCI-60 one-dose screen, 48 h (100 = growth as untreated, 0 = no growth, -100 = all killed)
Details in all cases: 10 µM unless noted

Consider `CC1(C)CC[C@]2(c3nnc(-c4ccncc4)o3)CC[C@H]3C(=CC[C@H]4[C@@]3(C)CC[C@H]3C(C)(C)C(=O)CC[C@]43C)[C@@H]2C1`, for which the growth is 71.7% with NCI-H23 lung; 60.6% with NCI-H226 lung; 94.4% in the assay on NCI-H322M lung; 85.7% in the assay with HOP-62 NSCLC; 40.4% in the assay on NCI-H460 lung; 76% in the assay on HOP-92 NSCLC. Further, the results for the growth in the assay on NCI-H522 lung, in the assay with A549/ATCC NSCLC and in the assay on 786-0 renal were 64.2%, 73.9% and 66.3%, respectively.

Regarding `CC12CCC3c4ccccc4CCC3(CO1)C2` (stereo unspecified), the growth in the assay with NCI-H23 lung is 98.3%; in the assay on NCI-H226 lung it was 95.8%; with NCI-H322M lung it was 94.7%; with HOP-62 NSCLC, 95.5%; in the assay on NCI-H460 lung, 105%; with HOP-92 NSCLC, 105%. Besides, the growth with NCI-H522 lung is 94.6%; in the assay on A549/ATCC NSCLC it was 106%; in the assay on 786-0 renal, 118%.

Regarding `O=S(=O)(Nc1cc(Br)c(O)c2ccccc12)c1ccc(F)cc1`, the growth in the assay on NCI-H23 lung is 53.1%; in the assay with NCI-H226 lung it was 97.5%; in the assay with NCI-H322M lung, 94.9%; with HOP-62 NSCLC it was 103%; with NCI-H460 lung, 103%; with HOP-92 NSCLC, 47.1%. Moreover, the growth is 77.3% in the assay with NCI-H522 lung, 102% with A549/ATCC NSCLC and 111% in the assay on 786-0 renal.

Regarding `CCN(CC)CCSc1nc(-c2ccccc2)c(C#N)c(=O)[nH]1`, the growth in the assay with NCI-H23 lung was 68.9%; with NCI-H226 lung, 116%; in the assay with NCI-H322M lung, 122%; with HOP-62 NSCLC, 55%; in the assay with NCI-H460 lung it was 118%; in the assay on HOP-92 NSCLC, 120%. Moreover, the growth in the assay on NCI-H522 lung is 104%; in the assay with A549/ATCC NSCLC it was 113%; in the assay with 786-0 renal it was 97.7%.

For the molecule `Cc1nc2c(=O)[nH]c(SCC(=O)Nc3cccc(F)c3)nc2[nH]c1=O`, the growth was 100% in the assay with NCI-H23 lung; 98.8% with NCI-H226 lung; 106% in the assay with NCI-H322M lung; 98.9% in the assay on HOP-62 NSCLC; 102% in the assay on NCI-H460 lung; 99.9% with HOP-92 NSCLC. Moreover, the growth in the assay on NCI-H522 lung is 96.1%; with A549/ATCC NSCLC it was 106%; with 786-0 renal, 103%.

As for `COc1cc(CNC(=O)/C=C/C=C/c2ccc3c(c2)OCO3)ccc1OCc1cn(-c2ccc(C)c(C)c2)nn1`, the growth with NCI-H23 lung was 66.8%; in the assay on NCI-H226 lung, 47.8%; with NCI-H322M lung it was 82.3%; in the assay with HOP-62 NSCLC, 92.5%; in the assay with NCI-H460 lung it was 85%; in the assay on HOP-92 NSCLC, -4.29% (active). The figures for the growth in the assay with NCI-H522 lung, with A549/ATCC NSCLC and with 786-0 renal were 59.5%, 80.4% and 106%, respectively.

`N#CC1=C(c2ccc(Cl)cc2)Nc2c(c(-c3ccc(Cl)cc3)nn2-c2ccccc2)C12C(=O)Nc1ccc(Cl)cc12` (stereo unspecified): the growth is 42.3% in the assay with NCI-H23 lung; 67% in the assay with NCI-H226 lung; 83.3% in the assay with NCI-H322M lung; 65% with HOP-62 NSCLC; 35.5% in the assay on NCI-H460 lung; -3.13% (active) in the assay with HOP-92 NSCLC. Moreover, the values for the growth in the assay with NCI-H522 lung, in the assay with A549/ATCC NSCLC and in the assay with 786-0 renal were 25.7%, 31% and 59.1%, respectively.

For the molecule `O=C(CCCCC1CCSS1)Nc1ncnc2n[nH]c(-c3ccc(Oc4ccccc4)cc3)c12` (stereo unspecified), the growth was 59.2% in the assay with NCI-H23 lung; 94.2% in the assay with NCI-H226 lung; 79.5% with NCI-H322M lung; 65.6% with HOP-62 NSCLC; 2.83% (active) with NCI-H460 lung; 97.9% with HOP-92 NSCLC. The values for the growth in the assay with NCI-H522 lung, with A549/ATCC NSCLC and in the assay on 786-0 renal were 70.3%, 37% and 117%, respectively.

`CCOC(=O)C(=Cc1cccc(Cl)c1)C(=O)OCC`: the growth is 57.2% with NCI-H23 lung; -65.4% (active) in the assay with NCI-H226 lung; 84.2% in the assay on NCI-H322M lung; 85.2% in the assay on HOP-62 NSCLC; 74.4% in the assay with NCI-H460 lung; 13.2% in the assay on HOP-92 NSCLC. Further, the results for the growth with NCI-H522 lung, in the assay with A549/ATCC NSCLC and with 786-0 renal were -42.9% (active), 46.9% and 7.82% (active), respectively.

In the case of `COC(=O)c1ccc2c(c1)C(=O)c1c-2n(CCCN)c(=O)c2cc([N+](=O)[O-])ccc12`, the growth with NCI-H23 lung was -53.8% (active); with NCI-H226 lung it was -73.4% (active); in the assay on NCI-H322M lung, -84.3% (active); with HOP-62 NSCLC it was -93.2% (active); in the assay on NCI-H460 lung, -100% (active); with HOP-92 NSCLC, -88.1% (active). The growth was -78.2% (active) in the assay with NCI-H522 lung, -94% (active) with A549/ATCC NSCLC and -98.5% (active) in the assay with 786-0 renal.

On to `O=S(=O)(NCCNc1cc(-c2c(-c3cccc(O)c3)nc3sccn23)ccn1)c1ccc(C(F)(F)F)cc1`, for which the growth in the assay on NCI-H23 lung is 51.9%; in the assay on NCI-H226 lung, 38.1%; in the assay with NCI-H322M lung, 61.5%; with HOP-62 NSCLC, 71.8%; in the assay with NCI-H460 lung, 21.1%; in the assay on HOP-92 NSCLC, 61.9%. Further, the growth with NCI-H522 lung was 38.1%; with A549/ATCC NSCLC, 28.6%; in the assay on 786-0 renal it was 38.6%.

As to `O=C(Nc1cccc([N+](=O)[O-])c1)c1cc2ccccc2cc1O`, the growth in the assay on NCI-H23 lung is -0.282% (active); with NCI-H226 lung, 1.25% (active); with NCI-H322M lung, 14.8%; in the assay on HOP-62 NSCLC it was 0.534% (active); in the assay on NCI-H460 lung, 3.41% (active); with HOP-92 NSCLC, -9.02% (active). For the same molecule, the results for the growth with NCI-H522 lung, in the assay on A549/ATCC NSCLC and with 786-0 renal were -3.91% (active), 11.1% and 8.07% (active), respectively.

As for `C/C(Nc1ccc(Cl)c(Cl)c1)=C1\CCOC1=O`, the growth with NCI-H23 lung was 93.3%; with NCI-H226 lung, 90.4%; with NCI-H322M lung it was 101%; with HOP-62 NSCLC, 80.3%; with NCI-H460 lung, 92.5%; in the assay with HOP-92 NSCLC it was 75.6%. In addition, the growth in the assay on NCI-H522 lung is 58%; in the assay with A549/ATCC NSCLC, 88.6%; in the assay with 786-0 renal it was 81.7%.

With `Cc1ccc(-c2cc(-c3ccc(Cl)cc3)nc(NC(=O)c3cccnc3)n2)cc1`, the growth was 96.5% in the assay on NCI-H23 lung; 98.6% with NCI-H226 lung; 98.5% with NCI-H322M lung; 114% with HOP-62 NSCLC; 102% in the assay on NCI-H460 lung; 117% in the assay on HOP-92 NSCLC. Further, the figures for the growth in the assay on NCI-H522 lung, with A549/ATCC NSCLC and in the assay with 786-0 renal were 93.5%, 105% and 102%, respectively.

The values above are taken from PubChem BioAssay (NCI).
